We go through eight compounds from PubChem BioAssay (NCI).

Compounds without any hit were thinned out: in the full panel of roughly 83,000, 20% have a hit.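 Note: values are percent growth. 100 is the growth of untreated cells, values between 100 and 0 indicate rising inhibition; between -100 and 0 indicates cell death.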 Unmarked numbers belong to inactive results. Activity calls are given as the source filed them. The calls were made as follows: active = growth percent below 10; inactive = the rest.

Test systems include DU-145 prostate; K-562 leukemia; MALME-3M melanoma; MDA-MB-231 breast; RXF 393 renal; SF-268 CNS; SF-295 CNS; SF-539 CNS; UACC-257 melanoma; M14 melanoma; HCT-15 colon; HT29 colon; SNB-75 CNS; U251 CNS; PC-3 prostate; SK-MEL-5 melanoma; UACC-62 melanoma; LOX IMVI melanoma; SK-MEL-28 melanoma; SNB-19 CNS.
What all share (experiment): NCI-60 one-dose screen, 48 h (100 = growth as untreated, 0 = no growth, -100 = all killed)
What all share (settings): 10 µM unless noted

Consider `Cn1c2ccccc2c2c3[nH]c(=O)[nH]c(=O)c3c3c4ccccc4n(C)c3c21`, for which the growth with DU-145 prostate was 29.2%; in the experiment on K-562 leukemia, 56.1%; with MALME-3M melanoma it was 20%; in the experiment with MDA-MB-231 breast, 46%; in the experiment on RXF 393 renal it was 6.48% (active); in the experiment on SF-268 CNS it was 32.4%. Further, the growth with SF-295 CNS is 69.6%; in the experiment on SF-539 CNS it was 39.5%; in the experiment on UACC-257 melanoma it was 78.1%; in the experiment on M14 melanoma, 31.8%; in the experiment with HCT-15 colon, 24.2%; with HT29 colon it was 14.4%. Besides, the growth was -38.4% (active) in the experiment on SNB-75 CNS; 21.9% in the experiment with U251 CNS; 41.1% with PC-3 prostate; 29.3% in the experiment on SK-MEL-5 melanoma; 43% in the experiment on UACC-62 melanoma; 22.5% in the experiment on LOX IMVI melanoma. For the same compound, the growth with SK-MEL-28 melanoma is 27.2%.

In the case of `c1ccc2c(Nc3cccc4ccccc34)cccc2c1`, the growth is 86.4% with DU-145 prostate; 11.2% in the experiment on K-562 leukemia; 50% in the experiment with MALME-3M melanoma; 46% in the experiment with MDA-MB-231 breast; 83.8% with RXF 393 renal; 72.7% with SF-268 CNS. Besides, the growth was 69.1% in the experiment with SF-295 CNS; 56.9% in the experiment with SF-539 CNS; 80.3% in the experiment with UACC-257 melanoma; 30.3% with M14 melanoma; 35.1% in the experiment with HCT-15 colon; 15.8% in the experiment with HT29 colon. For the same compound, the growth is 20.8% with SNB-75 CNS; 32.1% with U251 CNS; 65.2% in the experiment on PC-3 prostate; 71% in the experiment on SK-MEL-5 melanoma; 23.7% in the experiment with UACC-62 melanoma; 52.6% in the experiment with LOX IMVI melanoma. Moreover, the growth in the experiment on SK-MEL-28 melanoma was 61.5%.

As to `COc1ccc(OCC(=O)Nc2ccc(-c3nc4ccccc4s3)cc2C)cc1`, the growth in the experiment with DU-145 prostate is 110%; in the experiment with K-562 leukemia, 59.5%; with MALME-3M melanoma it was 100%; in the experiment with MDA-MB-231 breast, 85.7%; with RXF 393 renal it was 115%; in the experiment with SF-268 CNS it was 94.3%. In addition, the growth is 99.8% with SF-295 CNS; 89.6% in the experiment on SF-539 CNS; 109% with UACC-257 melanoma; 89.9% in the experiment on M14 melanoma; 85.9% in the experiment on HCT-15 colon; 91.7% with HT29 colon. Besides, the growth with SNB-75 CNS is 83.4%; in the experiment with U251 CNS, 96.2%; with PC-3 prostate it was 75.9%; with SK-MEL-5 melanoma, 70.8%; with UACC-62 melanoma it was 83.2%; in the experiment with LOX IMVI melanoma, 89%. Besides, in the experiment with SK-MEL-28 melanoma, the growth was 107%.

Take `CC(C)C1=C[C@@]23CC[C@@H]4[C@](C)(CCC[C@@]4(C)C(=O)OCC#CCN4CCCC4)[C@H]2C[C@@H]1[C@H]1C(=O)OC(=O)[C@H]13`: the growth was 89.2% in the experiment on DU-145 prostate; 68.5% in the experiment on K-562 leukemia; 89.6% with MALME-3M melanoma; 98.3% in the experiment with MDA-MB-231 breast; 110% with RXF 393 renal; 93.1% in the experiment on SF-268 CNS. Further, the growth is 97.3% in the experiment on SF-295 CNS; 92.1% with SF-539 CNS; 96.5% in the experiment on UACC-257 melanoma; 96.6% with M14 melanoma; 90.6% with HCT-15 colon; 90.7% in the experiment with HT29 colon. Moreover, the growth is 97.4% in the experiment on SNB-19 CNS; 100% with U251 CNS; 77.8% in the experiment with PC-3 prostate; 91.3% in the experiment with SK-MEL-5 melanoma; 82.1% in the experiment with UACC-62 melanoma; 89.1% in the experiment on LOX IMVI melanoma. In addition, in the experiment with SK-MEL-28 melanoma, the growth is 101%.

With `Cc1ccc2c(c1)n([O-])c1cc(Cl)ccc1[n+]2=O`, the growth with DU-145 prostate was 101%; with K-562 leukemia, 78.8%; in the experiment on MALME-3M melanoma it was 97.8%; in the experiment on MDA-MB-231 breast, 80.9%; in the experiment with RXF 393 renal it was 107%; in the experiment with SF-268 CNS, 108%. The growth in the experiment on SF-295 CNS is 109%; in the experiment with SF-539 CNS, 107%; in the experiment with UACC-257 melanoma, 97.1%; in the experiment on M14 melanoma, 99%; in the experiment with HCT-15 colon, 119%; with HT29 colon it was 112%. Besides, the growth was 91.3% in the experiment with SNB-75 CNS; 110% in the experiment with U251 CNS; 93.6% with PC-3 prostate; 107% with SK-MEL-5 melanoma; 89% in the experiment with UACC-62 melanoma; 129% in the experiment with LOX IMVI melanoma. In addition, the growth in the experiment with SK-MEL-28 melanoma is 133%.

Take `CCCCCCCCCC(=O)Oc1ccc(/C(=C(/C)Cc2cccc(OC)c2)c2ccc(OCCN(C)C)cc2)cc1`: the growth in the experiment on DU-145 prostate was 108%; with K-562 leukemia it was 100%; with MALME-3M melanoma, 115%; with MDA-MB-231 breast it was 105%; in the experiment on RXF 393 renal, 115%; in the experiment on SF-268 CNS it was 100%. In addition, the growth was 107% in the experiment with SF-295 CNS; 103% with SF-539 CNS; 110% in the experiment on UACC-257 melanoma; 105% in the experiment on M14 melanoma; 105% in the experiment with HCT-15 colon; 109% with HT29 colon. Moreover, the growth in the experiment on SNB-19 CNS was 109%; in the experiment with U251 CNS it was 110%; in the experiment on PC-3 prostate, 110%; in the experiment on SK-MEL-5 melanoma, 107%; in the experiment with UACC-62 melanoma, 97.8%; in the experiment with LOX IMVI melanoma, 102%. The growth in the experiment with SK-MEL-28 melanoma was 114%.

`O=C(CN1CCN(c2cc3c(cc2F)c(=O)c(C(=O)O)cn3C2CC2)CC1)Nc1cc(=O)[nH]c(=O)[nH]1`: the growth with DU-145 prostate is 112%; in the experiment on K-562 leukemia, 103%; in the experiment with MALME-3M melanoma, 95.3%; with MDA-MB-231 breast it was 102%; in the experiment with RXF 393 renal, 94.4%; with SF-268 CNS, 100%. For the same compound, the growth was 86.8% in the experiment on SF-295 CNS; 96.6% in the experiment with SF-539 CNS; 103% in the experiment with UACC-257 melanoma; 89.2% with M14 melanoma; 96.1% in the experiment on HCT-15 colon; 102% in the experiment on HT29 colon. The growth with SNB-19 CNS was 97.4%; in the experiment on U251 CNS it was 106%; in the experiment with PC-3 prostate, 99%; in the experiment with SK-MEL-5 melanoma, 98.9%; in the experiment on UACC-62 melanoma, 96%; in the experiment on LOX IMVI melanoma, 101%. Besides, the growth with SK-MEL-28 melanoma was 101%.

`COc1ccc(C(=O)COc2ccc(/C=C3\Oc4ccc(Cl)cc4C3=O)cc2)cc1`: the growth with DU-145 prostate was 107%; with K-562 leukemia, 16.7%; in the experiment on MALME-3M melanoma, 115%; with MDA-MB-231 breast, 86.8%; in the experiment on RXF 393 renal, 101%; in the experiment with SF-268 CNS, 108%. In addition, the growth with SF-295 CNS is 92.7%; with SF-539 CNS it was 86.3%; with UACC-257 melanoma, 89.9%; in the experiment with M14 melanoma, 104%; in the experiment on HCT-15 colon it was 103%; with HT29 colon, 109%. For the same compound, the growth in the experiment on SNB-75 CNS is 88.8%; with U251 CNS, 96.7%; in the experiment on SK-MEL-5 melanoma, 78.8%; in the experiment with UACC-62 melanoma, 83.6%; in the experiment with LOX IMVI melanoma, 92%; in the experiment on SK-MEL-28 melanoma, 79.9%.
